# Shown are actives, neighbours in structure and some others; about 2.8% of the full set was active somewhere.
# PAX8 inh HTS = inhibitors of PAX8 transcriptional activity in RMG-I cells; RMG-I TPO-luciferase reporter, SteadyGlo, 24 h; inhibition, % at 12.6 µM; 360,000 compounds, 1.2% hits;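 active means mean replicate inhibition at least 60% with every replicate also reaching 60%; inconclusive means only one of the two criteria is met; inactive means mean below 60% and not all replicates reaching 60%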;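 further: luciferase light reporting Pax8 driven TPO promoter activity; plate controls were median of neutral control wells for no effect and mitoxantrone controls for full effect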
# EWS-Fli block = EWS/Fli transcriptional activity inhibition; A673 NR0B1-luciferase reporter, viability-normalised; inhibition, % at 12.6 µM; 350,000 compounds, 0.67% hits; AID 651661;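 active means mean inhibition of at least 50% after viability correction, with every replicate also passing that limit; inconclusive means mean reaches 50% but only one of two replicates passes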;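 further: firefly luciferase signal divided by Alamar Blue viability fluorescence both relative to DMSO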
# LGR2 inh = blocks bursicon-induced cAMP signaling via Drosophila LGR2 | HEK293 LGR2, CRE-luciferase, bursicon-stimulated, 4 h | 380,000 compounds, 0.35% hits | AID 720647 | inhibition, % at 9.99 µM;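 active means drop in luminescence signal, shown as inhibition above about 50% in the replicate tests, limit read from the data, passing the limit was not always enough; inconclusive means probably only some replicates passing the limit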;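 further: agonist challenge used bursicon conditioned medium at about half maximal strength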
# TROY signal inh = inhibitors of TROY-dependent NF-kB signaling; Q293 LMP1-TROYcd NF-kB luciferase reporter, 4 h; inhibition, % at 10 µM; 360,000 compounds, 0.98% hits; AID 1347056;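 active means compounds whose plate-normalised and pattern-corrected inhibition of the luciferase reporter signal at the single screening dose is 50% or more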
# TWEAK Fn14 block = blocks TWEAK-Fn14 interaction in a reporter cell assay; TWEAK-stimulated Fn14 reporter cells, luciferase luminescence, 8 h; inhibition, % at 10 µM; 360,000 compounds, 2% hits; in the data active means inhibition above about 50%
# Numbers without * were called inactive; ? = inconclusive; . = no result given.
SMILES,PAX8 inh HTS,EWS-Fli block,LGR2 inh,TROY signal inh,TWEAK Fn14 block
COc1ccc(-n2c(-c3ccc(Br)cc3)c[n+]3c2CCc2ccccc2-3)cc1,79*,11,10,38,18
O=C(C[C@H]1C[C@@H]2c3cc(NC(=O)C4CCOCC4)ccc3O[C@@H]2[C@H](CO)O1)NCc1ccccn1,-5,2,-12,.,.
O=C(C[C@H]1C=C[C@@H](NS(=O)(=O)c2ccc(F)cc2)[C@H](CO)O1)NCc1ccccc1F,.,15,-21,.,.
C[C@H](CO)N1C[C@H](C)[C@@H](CN(C)C(=O)Nc2ccc(F)cc2)Oc2ccc(NC(=O)CCN3CCOCC3)cc2C1=O,-12,-2,1,.,.
CC(=O)Nc1sc(N/N=C\c2ccccc2Cl)nc1-c1cccs1,-62,-5,-7,16,67*
C[C@@H]1CN([C@@H](C)CO)C(=O)Cc2cc(NC(=O)Cc3ccccc3)ccc2O[C@H]1CN(C)Cc1ccc(-c2ccccc2)cc1,79*,20,23,.,.
CNC(=O)C[C@H]1CC[C@H]2[C@H](COc3ccc(NC(=O)Nc4ccccc4)cc3C(=O)N2C)O1,9,-5,-7,.,.
COC(=O)c1ccccc1NC(=O)CSc1nc(-c2ccco2)cc(C(F)(F)F)n1,.,51*,8,6,5
O=C(Nc1ccc(CN2CCOCC2)cc1)c1cc2ccccn2n1,9,56*,78*,69*,87*
O=C(COc1ccc2ccccc2c1)Nc1nccs1,-4,7,73*,-28,75*
COc1ccccc1CN1[C@@H](CO)[C@@H]2c3ccccc3N(C(=O)c3ccc(F)cc3)C[C@@H]21,21,16,-7,.,.
O=C(Nc1ccc2c(c1)OCO2)N[C@H]1CC[C@@H](CCNC(=O)C2CC2)O[C@@H]1CO,-11,-1,6,.,.
O=C(Nc1nc(-c2ccc(Oc3ccccc3)cc2)cs1)C1=COCCO1,3,.,8,33,62*
O=C(Nc1ccccn1)c1cc2ccccc2o1,.,.,.,70*,96*
CO[C@@H]1CN(C)C(=O)c2cc(NC(=O)Nc3ccccc3F)ccc2OC[C@@H](C)N(Cc2ccccc2F)C[C@H]1C,.,6,14,.,.
C[C@H](CO)N1C[C@H](C)[C@H](CN(C)Cc2ccc(C(=O)O)cc2)OCCCC[C@H](C)Oc2ccc(NS(=O)(=O)c3ccc(F)cc3)cc2C1=O,6,-4,3,.,.
NC(=O)CSc1nnc2sc3ccccc3n12,.,.,.,.,85*
Cc1ccn2cc(-c3cc4ccccc4oc3=O)nc2c1,-98,68*,46,0,66*
C[C@@H]1CN([C@@H](C)CO)C(=O)c2cc(NC(=O)Nc3ccc(C(F)(F)F)cc3)ccc2O[C@@H]1CN(C)Cc1ccc(C(F)(F)F)cc1,-1,7,8,.,.
COc1ccc(Nc2oc(COc3ccc(C)cc3)nc2C#N)cc1,.,.,.,-3,69*
COc1ccc(/C=N/Nc2cc(C)nc(-n3nc(C)cc3C)n2)cc1,12,.,-13,-17,-29
Oc1ccc(N=Nc2ccc3c(c2)OCCO3)c2cccnc12,59,23,-41,76*,5
CC(C)OCCCn1c(NN)nc2ccccc2c1=O,15,18,-19,-9,-12
COc1ccccc1NC(=O)N1CCCCN2[C@@H](CO)[C@@H](c3ccc(-c4cccc(C)c4)cc3)[C@@H]2C1,104*,57*,7,.,.
Cc1ccc(-c2csc3ncnc(N4CCN(Cc5ccccc5)CC4)c23)cc1,10,14,-4,7,-38
SMILES,PAX8 inh HTS,EWS-Fli block,LGR2 inh,TROY signal inh,TWEAK Fn14 block
Oc1ccc(-c2nc3ccccc3s2)c(O)c1,-173,-94,-87,-95,-39
COc1ccccc1NC(=O)N[C@H]1C=C[C@H](CC(=O)N[C@H](C)c2ccccc2)O[C@H]1CO,-5,-3,1,.,.
O=S(=O)(CC(CN1CCCCC1)N1CCCCC1)c1ccc2ccccc2c1 (stereo unspecified),31,6,50*,-30,41
CCc1cnc(N2[C@H](C#N)[C@H](c3ccc(C#Cc4ccccc4F)cc3)[C@@H]2CO)s1,-8,-22,-7,.,.
Fc1ccc(-c2noc(-c3ccc4c(c3)CCO4)n2)cc1,-38,39,39,15,61*
COc1cccc(C#Cc2ccc3c(c2)[C@@H]2[C@@H](CCN2C(=O)CC2CC2)[C@H](CO)N3)c1,.,8,-3,.,.
COc1cccc(C(C(=O)NC2CCCC2)N(Cc2ccccc2OC)C(=O)c2ccco2)c1 (stereo unspecified),.,.,.,.,74*
CN1c2ccc(-c3ccc(F)cc3)cc2[C@H]2[C@H](CCN2S(=O)(=O)c2ccc(F)cc2)[C@@H]1CO,41,55*,12,.,.
C[C@H](CO)N1C[C@H](C)[C@H](CN(C)Cc2ccc(Cl)c(Cl)c2)Oc2ccc(N(C)C)cc2CC1=O,13,6,-7,.,.
Nc1cc(N)cc(-c2nc3ccccc3o2)c1,-31,-29,-6,25,82*
COc1ccc(C(NC(=O)c2c(F)c(F)c(F)c(F)c2F)c2ccccc2)cc1 (stereo unspecified),-3,62*,67*,69*,5
COc1ccc(S(=O)(=O)N(C)C[C@H]2Oc3ccc(NC(=O)Nc4ccc(C(F)(F)F)cc4)cc3CC(=O)N([C@H](C)CO)C[C@@H]2C)cc1,79*,-8,-4,.,.
CN1CCN(C(=O)C[C@@H]2C[C@@H]3c4cc(NC(=O)Nc5ccc(F)cc5)ccc4O[C@@H]3[C@H](CO)O2)CC1,.,-4,-12,.,.
COc1cc(SC)ccc1C(=O)Nc1nc2ccccc2[nH]1,114*,94*,105*,84*,100*
O=C(C[C@@H]1CC[C@H]2[C@@H](COC[C@@H](O)CN2S(=O)(=O)c2cccc(Cl)c2)O1)Nc1ccccc1,11,-5,-1,.,.
COc1ccc(/C(N)=N/OC(=O)c2cccs2)cc1,-49,-92,70*,22,43
COc1ccc(OCC(=O)N2CCN(c3nnc(-c4ccc(C)cc4)c4ccccc34)CC2)cc1,3,16,59*,59*,-2
CCOC(=O)C(=O)Nc1cccc(C(=O)OCC)c1,8,8,9,-13,10
Cc1cc(C)nc(Sc2ccc([N+](=O)[O-])cc2[N+](=O)[O-])n1,94*,.,20,21,58*
C[C@H]1CN([C@@H](C)CO)C(=O)c2cccc(NC(=O)c3nc4ccccc4s3)c2O[C@H]1CN(C)S(=O)(=O)c1ccc(F)cc1,42,14,8,.,.
Cc1noc(C)c1NC(=O)N(C)C[C@@H]1Oc2c(NC(=O)Nc3ccccc3)cccc2C(=O)N([C@@H](C)CO)C[C@@H]1C,.,-2,-7,.,.
CC(C)C(=O)Nc1ccc(-c2nc3ncccc3o2)cc1,-63,13,39,19,46

# Compound activity: PubChem, several laboratories
